The supplement of paper PMC3334620
In all, about 33,000 sequences were measured (“E-score (-0.5 to 0.5)”: median about -0.04, highest 2% from about 0.36 on). The entries come from a sample that favours the highest values as a whole.

Molecular target: T1, Hmlalpha2 (UniProt P0CY09)
T1 sequence: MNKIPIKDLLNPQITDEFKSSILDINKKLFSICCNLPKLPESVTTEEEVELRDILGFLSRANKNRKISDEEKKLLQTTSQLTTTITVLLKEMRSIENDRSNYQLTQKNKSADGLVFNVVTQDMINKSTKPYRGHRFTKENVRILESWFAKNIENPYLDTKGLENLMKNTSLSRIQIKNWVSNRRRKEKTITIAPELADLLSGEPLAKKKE
Test: PBM E-score (8-mer binding enrichment) (E-score (-0.5 to 0.5)); higher = stronger / more preferred TF binding
Settings: protein concentration: 200 nM; construct: GST-full length
Procedure: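 Universal 'all 10-mer' protein binding microarrays (Agilent AMADID 015681) probed with GST-tagged S. cerevisiae TFs (full-length or DBD) made by in vitro transcription/translation (PURExpress), about 100-200 nM. Bound TF was detected with fluorescent anti-GST. Each ungapped 8-mer (which stands for itself and its reverse complement) is scored by the PBM enrichment score (E-score), a modified Wilcoxon-Mann-Whitney statistic from -0.5 to +0.5, computed with the Universal PBM Analysis Suite. Scale: above 0.35 generally sequence-specific binding.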

Row | Sequence | PBM E-score
1 | AGATGTAA | 0.382
2 | CGTGCCTC | -0.119
3 | ATATAATA | 0.199
4 | CATCAACC | 0.0266
5 | ATGTACTA | 0.397
6 | GGTTTAAC | 0.279
7 | AAGACAGT | -0.0478
8 | CAAGTAGG | -0.0322
9 | GCATAACA | 0.307
10 | AGGGGAGG | -0.299
11 | ACTTAGGA | -0.0292
12 | AGTGTAGA | 0.171
13 | CGTAAACA | 0.394
14 | CACACAAC | 0.27
15 | CCCATTCG | -0.0725
16 | GTTGTAGA | 0.325
17 | TCTTTACA | 0.445
18 | GTTTTTAA | 0.279
19 | CCACATAG | -0.105
20 | CGATGTGA | 0.105
21 | TCATGTCA | 0.359
22 | ATATTCTG | 0.00643
23 | CGTCCTTC | -0.152
24 | GGAATACA | 0.431
25 | GGTTAAGA | 0.148

Row | Sequence | PBM E-score
26 | GCATGGCC | -0.0405
27 | CAGCCACA | -0.111
28 | AAACACAC | 0.34
29 | ATTTACCA | 0.21
30 | AACACACA | 0.391
31 | AATGTAAG | 0.294
32 | AGCATGAA | 0.0173
33 | CCTTGTTC | -0.0497
34 | TGGTCCAA | -0.192
35 | CCCTCGCC | -0.357
36 | AGTATACA | 0.322
37 | GTGTAAAC | 0.474
38 | AAATTACG | 0.309
39 | CACATTGA | 0.097
40 | ATGAGGAG | -0.187
41 | GGATGACC | -0.218
42 | TGTAGAAA | 0.429
43 | ATGTATCG | 0.323
44 | AAAACATA | 0.39
45 | CAGTACAG | 0.0351
46 | CACCAGTA | -0.0753
47 | CCATGTAC | 0.398
48 | AACATGTT | 0.46
49 | AGTTCTCA | 0.0389
50 | TGTAGGAA | 0.226

Row | Sequence | PBM E-score
51 | GTCTACAC | 0.364
52 | CCACACAA | -0.0216
53 | GTGTACAA | 0.439
54 | ATACATGC | 0.427
55 | AGTGTTAC | 0.221
56 | AGAGTGTA | 0.0904
57 | AGTTAACG | 0.248
58 | GGGGAGTA | -0.225
59 | CCCAAGCG | -0.19
60 | TCCATGAA | 0.043
61 | GGCATGTA | 0.439
62 | CGGAGCTA | -0.0643
63 | GCTAACAC | 0.366
64 | AGTATGTA | 0.394
65 | ACCCTTGC | -0.209
66 | ACCTCTTC | -0.0525
67 | CGGGAGCC | -0.33
68 | TCTATACA | 0.209
69 | ACTGTTAA | 0.208
70 | GTAAGTAC | 0.234
71 | ACCTACTA | 0.081
72 | CATTACAA | 0.411
73 | ACATTGCG | 0.249
74 | CCGCGTAA | 0.426
75 | GGTGTTAA | 0.361

Row | Sequence | PBM E-score
76 | ATGGCAAG | -0.153
77 | AGCGTAAG | -0.106
78 | AGATTGTG | 0.0599
79 | GTTTAATA | 0.218
80 | GCGTTAAA | 0.366
81 | GCAATCTA | 0.119
82 | CATGTCAA | 0.44
83 | TAGGTTGA | 0.0343
84 | ACGTGTCT | 0.193
85 | ATCTCGTA | 0.191
86 | ATACACGG | 0.445
87 | AACGTAAC | 0.207
88 | AACCATGA | 0.149
89 | AAACACAG | 0.318
90 | AACACAAG | 0.326
91 | AGATACAA | 0.276
92 | GGTGTAAA | 0.351
93 | AACCATGT | 0.368
94 | TATCGTCA | -0.00037
95 | GTGCTCAA | 0.197
96 | TACGCTGA | 0.122
97 | AAAACATC | 0.311
98 | AACATGTG | 0.395
99 | AACATGTC | 0.333
100 | ACATAGCA | 0.392

Row | Sequence | PBM E-score
101 | GGACTAGA | -0.227
102 | AAAGCGAG | 0.107
103 | AATCTACA | 0.438
104 | CCATAGCA | -0.145
105 | CAGTTCTC | -0.179
106 | AGGTTCTG | -0.0953
107 | ACCCCTAT | -0.208
108 | CCTTGCCC | -0.198
109 | GTATAAGA | 0.116
110 | ATATGTTG | 0.346
111 | GATCTACA | 0.345
112 | CTGATTAA | 0.141
113 | GTTTGGCA | -0.0431
114 | ACATACAC | 0.404
115 | TTACAAAA | 0.266
116 | CAAAACAG | 0.124
117 | AATGTAAC | 0.296
118 | GACACGTA | 0.293
119 | ATTGAGCA | 0.0182
120 | CATACCGG | -0.154
121 | CGTCCATA | 0.0125
122 | CCTGTAAA | 0.328
123 | CGATTACC | -0.0336
124 | CTAATTAC | 0.362
125 | ACATATGC | 0.123

Row | Sequence | PBM E-score
126 | AGCCCTAA | 0.00565
127 | ATCTCACC | -0.126
128 | CCGCTCTC | -0.296
129 | AAGTAAAC | 0.283
130 | CTTACACC | 0.0787
131 | TTCACGAA | 0.019
132 | TGTTAAAA | 0.43
133 | ACACGAGA | 0.291
134 | GCCAAGAC | -0.161
135 | AAGCTACA | 0.158
136 | GACACGCA | 0.301
137 | ACACGCGG | 0.324
138 | AAGTATCT | 0.0958
139 | CACATACA | 0.33
140 | ACACATAA | 0.364
141 | AACCCTAC | -0.0838
142 | TAACACAA | 0.43
143 | ACGTATTA | 0.345
144 | ACAGTGTA | 0.244
145 | ATAACATA | 0.437
146 | CAGCCTTC | -0.301
147 | CCATGCTC | -0.13
148 | ATATCGGA | -0.0245
149 | GAATGTCA | 0.0786
150 | AAGATACC | -0.0459

Row | Sequence | PBM E-score
151 | AACATGTA | 0.484
152 | CCAATACA | 0.313
153 | AGTACAAG | 0.267
154 | AACATCTT | -0.0095
155 | AAGGGCTC | -0.21
156 | ACGACATC | 0.0415
157 | CTCGTAAG | 0.172
158 | CACTACAG | 0.126
159 | TCCAACAA | 0.264
160 | ACGCGTAT | 0.357
161 | ATCGCTCG | -0.128
162 | CACCTATC | -0.0688
163 | AAGAGATG | -0.0147
164 | AACTGCTA | -0.0585
165 | CTAGCAAG | -0.133
166 | GCAAAACC | -0.272
167 | CTTACAGA | 0.0289
168 | ACGTACAA | 0.273
169 | CTATAATA | -0.00916
170 | GGTATGGA | -0.18
171 | CAACATGC | 0.398
172 | CCTTCACA | 0.0306
